# Source: PubChem BioAssay AID686979 (National Center for Advancing Translational Sciences (NCATS), 2013)
# Out of some 420,000 compounds screened, about 50,000 (12%) were called active. Inconclusive results (about 26%) are left out. The list comes from a sample in which actives are over-represented; it also holds similar structures and randomly drawn compounds. Unmarked numbers belong to inactive results. Calls come from the whole dose curve; as a rule, active = well fitted inhibition curve with a large enough effect; inconclusive = small, poorly fitted or top-dose-only effect; inactive = flat fitted curve, though single readings scatter.
# Experiment: qHTS for Inhibitors of human tyrosyl-DNA phosphodiesterase 1 (TDP1): qHTS in cells in presence of CPT; note: nearly all actives have a fitted effect of over 55% in size
# Details: chicken DT40 Tdp1-/-;hTDP1 cells + 20 nM CPT, ATP luminescence, 48 h; series mostly up to 46.2 µM; activity change, negative = growth inhibition: at the top concentration
# Outline: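 Chicken DT40 Tdp1-/- cells stably complemented with human TDP1 were seeded at 400 cells/well in medium containing 20 nM camptothecin, exposed to pin-transferred compounds, and grown at 37 °C for at least 48 hr. Viability was read as ATP luminescence.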
# % is set by controls: 0 for no effect and ±100 for the full control effect; potency is the fitted concentration of half-maximal effect.
SMILES,"activity change, negative = growth inhibition",Potency
O=C(Nc1ccc(F)cc1)c1cc2c(s1)CCCC2,-27.3%,
Cc1cc(C)c(C#N)c(Nc2cccc(Br)c2)n1,-4.23%,
O=C(CSc1ccccc1F)NC1CCS(=O)(=O)C1 (stereo not drawn),-0.0027%,
O=C(Nn1cnnc1)c1ccc([N+](=O)[O-])cc1,0.36%,
CCOc1ncccc1C(=O)NNC(=O)c1cccc(S(=O)(=O)Nc2ccccc2OC)c1,-0.192%,
Cc1ccc(-c2csc(N3CCN(c4cc5c(cc4Cl)nc(-c4ccncc4)n5CCOCCO)CC3)n2)cc1,,16.4 µM (active)
CC(=O)Nc1c2c(nn1-c1ccc(C)cc1C)CS(=O)C2 (stereo not drawn),7.09%,
Cc1ccc(-c2cc(=O)c3ccc(Cl)cc3[nH]2)cc1,-0.276%,
O=C(CCNS(=O)(=O)c1ccccc1C(F)(F)F)Nc1ccncc1,-23.4%,
COc1ccc2nc(SCC(=O)Nc3c(C)cc(C)cc3C)[nH]c2c1,-17.4%,
N#Cc1c(N)nc2c(c1N)CC(C(F)(F)F)O2 (stereo not drawn),0.681%,
O=C(Nc1ccccc1Cl)N1CCN(c2ccc3nncn3n2)CC1,3.27%,
COc1ccc(C(CC(=O)Nc2ccc(C)cc2)NC(=O)C(F)(F)F)cc1 (stereo not drawn),3.04%,
CCOC(=O)N1CCN(C(=O)C(=O)Nc2sc3c(c2C#N)CC(C)(C)OC3)CC1,-9.35%,
CC1=C(C(=O)N(C)C)CC(CC(=O)NCCN2CCOCC2)C(=O)N1Cc1ccccc1 (stereo not drawn),1.27%,
CC(C)(C)C1CCc2c(sc3nc(SCC(N)=O)nc(N)c23)C1 (stereo not drawn),,16.4 µM (active)
CCOc1ccc(-c2cc3nc(C4CCN(C(=O)OC(C)(C)C)CC4)c(C(=O)Nc4ccc(C(=O)OC)cc4)cn3n2)cc1,-25.1%,
COc1cccc(-n2nc(C(=O)N3CCN(Cc4ccccc4)CC3)c3ccccc3c2=O)c1,,20.6 µM (active)
O=C(NC1CCN(Cc2ccccc2)CC1)c1cc(Br)c(Br)[nH]1,,18.4 µM (active)
CC1CCN(c2ccc(C(=O)Nc3nnc(C4CC4)s3)cc2[N+](=O)[O-])CC1,7.78%,
COc1ccc(CCNC(=O)C(=O)NCc2ccccc2C)cc1OC,10.3%,
CC1(C(=O)NS(=O)(=O)Cc2cccc(Cl)c2)CCN1C(=O)Cc1ccc(Cl)cc1Cl (stereo not drawn),-18.1%,
C=CCn1c(CCc2ccc(OC(C)C)cc2)n[nH]c1=S,-29.5%,
CCOc1ccccc1N(CC)C(=O)Nc1cn(C)c(=O)c2ccccc12,-28.1%,

SMILES,"activity change, negative = growth inhibition",Potency
COc1cc(C(=O)NCc2nnc(SCC(=O)Nc3nc4ccc(C)cc4s3)o2)cc(OC)c1OC,,4.11 µM (active)
COC(=O)c1sc(SC)c(S(=O)(=O)C(C)C)c1N/N=C(\C#N)S(=O)(=O)c1ccccn1,1.69%,
NC(=O)c1ccc(-c2csnn2)cc1,-2.39%,
COC(=O)c1ccc(NC(=O)CSc2nncc3ccc(OC)c(OC)c23)cc1,-6.52%,
COc1cccc(N(CC(=O)NCc2ccccc2)C(=O)CCC(=O)Nc2nccs2)c1,-20.2%,
O=C(NCCCN1CCOCC1)c1ccc([N+](=O)[O-])cc1[N+](=O)[O-],-28%,
CC(CNC(=O)c1ccc(Br)o1)NC(=O)c1ccc(Br)o1 (stereo not drawn),,8.2 µM (active)
CCCCc1ccc(S(=O)(=O)NC(=O)C2(C)CCN2C(=O)c2ccccc2)cc1 (stereo not drawn),-29.2%,
CC(Oc1ccc(Br)cc1)C(=O)NCC(c1ccco1)N1CCCCC1 (stereo not drawn),-24.4%,
CC(=O)Nc1ccc(S(=O)(=O)NC(C)C(=O)OCC(=O)NC2CCCC2)cc1 (stereo not drawn),-4.92%,
Cc1ccc(-c2c[n+](CC(=O)Nc3ccccc3)c3n2CCC3)cc1,,11.6 µM (active)
CCOC(=O)c1cccc(NS(=O)(=O)c2cn(C)c(C)n2)c1,-13.1%,
COc1ccccc1CN1CC(C(=O)NCCc2cn[nH]c2)CCC1=O (stereo not drawn),15.3%,
COc1cccc(C(=O)NNC(=O)/C=C/c2ccccc2)c1,-5.33%,
CC(CN1CCCCC1)c1ccccc1 (stereo not drawn),2.22%,
COc1ccc(O)c(C(=O)c2cnc3c(c2)c(-c2ccc(F)cc2)c(C#N)c(=O)n3C)c1,-34.5%,
CC[C@]1(c2ccccc2OC)C(=O)N(C(=O)OC)N1C(=O)OC,,20.6 µM (active)
CN(C)CCCOc1ccc(-c2ccc3nccn3c2)cn1,11.3%,
COCC(=O)N1CCCC(C(=O)c2ccc(C(F)(F)F)cc2)C1 (stereo not drawn),-21.2%,
CCNC(=S)N1CCN(S(=O)(=O)c2ccc(Cl)s2)CC1,-23.7%,
COc1ccccc1N(C)S(=O)(=O)c1ccc(C(=O)N2CCC(C(N)=O)CC2)cc1,-21%,
O=C(COC(=O)/C=C/c1cn(-c2ccccc2)nc1-c1cccnc1)Nc1ccc(Cl)cc1Cl,,9.2 µM (active)
NS(=O)(=O)c1ccc(CCNC(=O)CCCCCn2c(=O)[nH]c3ccccc3c2=O)cc1,-16.3%,
CCOc1ccc(C)cc1S(=O)(=O)NC1CCCCCC1,-28.6%,
